Experimental findings from PubChem BioAssay (NCATS) are described below.

Assay [1] addresses Lysosomal acid glucosylceramidase (Homo sapiens) (UniProt P04062). Briefly: Glucocerebrosidase-p2 (AID 348; in the data active = potency below about 10 µM; note: potency is the fitted concentration of half-maximal effect). Conditions: purified GBA, blue fluorogenic substrate, 40 min. The gist of the method: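 Normal human glucocerebrosidase (0.2 nM) with blue fluorogenic substrate (80 uM final) in citrate/phosphate pH 5.9 with 10mM sodium taurocholate, 0.01% tween-20; 40 min RT, NaOH/glycine stop; fluorescence Ex 365/Em 440; AC50 from a titration from 0.6 nM upwards.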

Assay [2] in a line: AP1 Signaling Pathway (AID 357).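 Note: ME-180 reporter cells stimulated with EGF at its EC50 level; % is set by controls: 0 for no effect and ±100 for the full control effect.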 Conditions: ME-180 AP-1-bla reporter, EGF-induced, beta-lactamase ratio, 5 h; at 7.69 µM (top of the series) unless noted. The gist of the method: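 First, ME-180 AP-1-bla cells were cultured overnight at 37 °C in low-serum Opti-MEM. Next, titrated compounds with EC50 EGF were incubated 5 hours. Finally, CCF4 was added for 2.5 hours and the 460/530 nm ratio recorded.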

Assay [3] concerns the target Cytochrome P450 1A2 (Homo sapiens) (UniProt P05177). Briefly: p450-cyp1a2 (AID 410; calls by dose curve; note: potency is the fitted concentration of half-maximal effect;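 for activity change, negative = inhibition: -100% = full effect of reference inhibitor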). The settings on record: recombinant CYP1A2, luciferin-ME demethylation, luminescence; series mostly up to 11.4 µM. The gist of the method: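 20nM CYP1A2, 100uM Luciferin-ME (=Km), 100mM KPO4; cpd 10 min RT; +NADPH regen, 60 min RT; stop/detect 20 min; luminescence. Normalized to furafylline 57 uM = full inhibition.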

Assay [4] can be described thus: NFAT Signaling Pathway (AID 444).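 Note: carbachol stimulus at about its EC50 of 1 µM final; % is set by controls: 0 for no effect and ±100 for the full control effect.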 Conditions: Jurkat NFAT-bla M1, carbachol, beta-lactamase ratio, 5 h; at 7.69 µM (top of the series) unless noted. The gist of the method: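 Jurkat cells with NFAT-driven β-lactamase reporter and co-expressed M1 receptor, stimulated with carbachol (final 1 uM, ~EC50), compound titration, 5 h at 37 °C. CCF4 loaded 1 h at RT; 460/530 nm ratio gave %activity and AC50.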

A short description of assay [5]: Stat Signaling Pathway (AID 446).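 Note: ME-180 cervical cancer cells given 40 pM IL-6 alongside compound; SIE-controlled beta-lactamase reporter measured as 460/530 nm FRET emission ratio; % is set by controls: 0 for no effect and ±100 for the full control effect.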 Conditions: ME-180 (cervical carcinoma) SIE beta-lactamase reporter, IL-6 stimulated, 5 h; at 7.69 µM (top of the series) unless noted. Summed up: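 Compound effects on IL-6-induced STAT reporter activity were measured in ME-180 cells. After overnight culture, cells were co-treated with 40 pM IL-6 for 5 hrs before beta-lactamase substrate loading at room temperature.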

The target of assay [6] is Glucocorticoid receptor (Homo sapiens) (UniProt P04150). Briefly: GR-GFP Redistribution (AID 450;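 active = compounds whose dose series gives a full or clear partial fitted curve of increased nuclear translocation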; note: potency is the fitted concentration of half-maximal effect). The settings on record: U2OS GR-GFP nuclear translocation, laser cytometry, 2 h.
Assay [7] shares this target. The experiment in a line: GR-EFC Redistribution (AID 451; calls by dose curve; note: potency is the fitted concentration of half-maximal effect). The settings on record: CHO-K1 GR-EFC translocation, beta-gal luminescence, 2 h. The gist of the method:
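CHO-K1 cells expressing nuclear EA and GR-ED fragments of b-gal; compounds titrated up to 46 uM final, 2 h at 37 C. GR nuclear translocation read as complemented b-gal luminescence after 1 h RT detection.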

The target of assay [8] is Mitogen-activated protein kinase 10 (Mus musculus) (UniProt Q61831). Briefly: JNK3 AlphaScreen Assay (AID 530).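 Note: kinase came from lysate of stimulated human HepG2 cells; signal reports phosphorylation of biotinylated GST-cJun 1-79 at Ser73 with 10 µM ATP; % is set by controls: 0 for no effect and ±100 for the full control effect.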 Conditions: JNK3 lysate, c-Jun phosphorylation; series mostly up to 11.4 µM. Summed up: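 HepG2 lysate (IL-1b/TNFa pre-activated) + biotin-GST-cJun 1-79 + anti-pSer73 cJun; cpd titration, 15 min RT; ATP 10 uM start; Tris pH 7.6, MgCl2, DTT, vanadate; beads in EDTA buffer; AlphaScreen.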

Assay [9] deals with 3',5'-cyclic-AMP phosphodiesterase 4B (Homo sapiens) (UniProt Q07343). The experiment in a line: qHTS Assay for Inhibitors of PDE-IV (AID 607; active = well fitted activation curve with a large enough effect in the main read-out, with a control signal flat, not every such curve was filed as active; note: % of control where 0% means no effect). The settings on record: HEK293 ACTOne CNG channel cells, membrane potential fluorescence; series mostly up to 22.9 µM. Summed up: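 ACTOne HEK293 cells carry a modified cAMP-gated CNG channel and express endogenous PDE4; plated 1000 cells/well, compounds up to 22.9 uM final. Membrane-potential dye fluorescence (ex 535/em 590) was read; parental cells received 10 uM forskolin + 100 uM RO 20-1724.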
On the technique in general: Quantitative high-throughput screening tests each substance at several concentrations.

Unmarked numbers belong to inactive results. Records with an inconclusive call do not appear. The source made the active and inactive calls. Unless noted, calls come from the whole dose curve; as a rule, active = well fitted curve in either direction with a large enough effect (not every such curve was filed as active); inconclusive = small, poorly fitted or top-dose-only effect, or another doubt; inactive = flat fitted curve, though single readings scatter.

Glucocorticoid receptor (Homo sapiens), sequence (P04150 whole entry, looked up): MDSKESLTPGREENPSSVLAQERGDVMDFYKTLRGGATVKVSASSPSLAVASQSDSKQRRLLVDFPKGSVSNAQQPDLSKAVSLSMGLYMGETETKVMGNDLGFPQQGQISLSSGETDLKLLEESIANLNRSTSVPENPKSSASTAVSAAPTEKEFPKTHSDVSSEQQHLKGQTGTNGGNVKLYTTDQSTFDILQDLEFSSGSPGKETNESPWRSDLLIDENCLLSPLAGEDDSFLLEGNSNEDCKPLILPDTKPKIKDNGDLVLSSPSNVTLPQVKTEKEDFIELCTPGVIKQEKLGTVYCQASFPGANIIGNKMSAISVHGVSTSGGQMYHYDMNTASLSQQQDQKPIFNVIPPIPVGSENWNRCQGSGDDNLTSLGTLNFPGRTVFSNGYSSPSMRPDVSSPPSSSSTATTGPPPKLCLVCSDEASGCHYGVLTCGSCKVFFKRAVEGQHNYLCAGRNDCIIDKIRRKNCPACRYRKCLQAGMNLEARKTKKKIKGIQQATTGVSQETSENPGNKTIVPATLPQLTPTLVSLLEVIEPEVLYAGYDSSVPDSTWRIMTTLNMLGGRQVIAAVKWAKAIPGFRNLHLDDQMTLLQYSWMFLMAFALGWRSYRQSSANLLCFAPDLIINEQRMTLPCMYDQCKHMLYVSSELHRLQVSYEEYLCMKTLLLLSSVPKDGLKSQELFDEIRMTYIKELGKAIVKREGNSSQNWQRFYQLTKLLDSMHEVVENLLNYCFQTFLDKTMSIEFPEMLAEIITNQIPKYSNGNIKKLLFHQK
Lysosomal acid glucosylceramidase (Homo sapiens), sequence (P04062 whole entry, looked up): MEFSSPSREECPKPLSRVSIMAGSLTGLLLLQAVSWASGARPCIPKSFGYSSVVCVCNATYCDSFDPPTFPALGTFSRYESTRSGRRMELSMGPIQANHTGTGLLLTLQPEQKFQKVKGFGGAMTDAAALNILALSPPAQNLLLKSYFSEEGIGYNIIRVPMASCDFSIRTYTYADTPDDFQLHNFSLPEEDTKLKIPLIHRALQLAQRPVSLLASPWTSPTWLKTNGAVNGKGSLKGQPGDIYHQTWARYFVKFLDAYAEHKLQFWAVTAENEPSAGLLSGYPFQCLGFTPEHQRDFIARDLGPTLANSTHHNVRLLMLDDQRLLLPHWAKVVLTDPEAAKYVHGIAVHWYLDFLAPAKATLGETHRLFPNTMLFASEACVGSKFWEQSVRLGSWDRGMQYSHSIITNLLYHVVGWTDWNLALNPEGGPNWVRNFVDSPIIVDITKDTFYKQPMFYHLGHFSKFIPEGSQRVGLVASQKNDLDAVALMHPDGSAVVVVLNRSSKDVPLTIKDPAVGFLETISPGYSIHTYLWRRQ
Cytochrome P450 1A2 (Homo sapiens), sequence (P05177 whole entry, looked up): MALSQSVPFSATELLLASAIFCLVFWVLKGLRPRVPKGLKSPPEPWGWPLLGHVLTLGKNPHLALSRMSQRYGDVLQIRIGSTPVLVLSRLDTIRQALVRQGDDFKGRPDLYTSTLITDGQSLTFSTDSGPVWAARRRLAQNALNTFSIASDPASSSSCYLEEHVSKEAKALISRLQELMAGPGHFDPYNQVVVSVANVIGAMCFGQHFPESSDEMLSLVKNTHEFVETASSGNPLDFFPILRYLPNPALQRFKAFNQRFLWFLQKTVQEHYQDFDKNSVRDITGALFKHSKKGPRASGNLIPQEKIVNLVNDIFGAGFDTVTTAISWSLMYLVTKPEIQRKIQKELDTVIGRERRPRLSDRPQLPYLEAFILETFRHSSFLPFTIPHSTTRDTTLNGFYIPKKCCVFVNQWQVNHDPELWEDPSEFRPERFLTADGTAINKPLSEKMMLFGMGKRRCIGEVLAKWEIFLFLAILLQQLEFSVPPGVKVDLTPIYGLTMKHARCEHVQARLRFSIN
3',5'-cyclic-AMP phosphodiesterase 4B (Homo sapiens), sequence (Q07343 whole entry, looked up): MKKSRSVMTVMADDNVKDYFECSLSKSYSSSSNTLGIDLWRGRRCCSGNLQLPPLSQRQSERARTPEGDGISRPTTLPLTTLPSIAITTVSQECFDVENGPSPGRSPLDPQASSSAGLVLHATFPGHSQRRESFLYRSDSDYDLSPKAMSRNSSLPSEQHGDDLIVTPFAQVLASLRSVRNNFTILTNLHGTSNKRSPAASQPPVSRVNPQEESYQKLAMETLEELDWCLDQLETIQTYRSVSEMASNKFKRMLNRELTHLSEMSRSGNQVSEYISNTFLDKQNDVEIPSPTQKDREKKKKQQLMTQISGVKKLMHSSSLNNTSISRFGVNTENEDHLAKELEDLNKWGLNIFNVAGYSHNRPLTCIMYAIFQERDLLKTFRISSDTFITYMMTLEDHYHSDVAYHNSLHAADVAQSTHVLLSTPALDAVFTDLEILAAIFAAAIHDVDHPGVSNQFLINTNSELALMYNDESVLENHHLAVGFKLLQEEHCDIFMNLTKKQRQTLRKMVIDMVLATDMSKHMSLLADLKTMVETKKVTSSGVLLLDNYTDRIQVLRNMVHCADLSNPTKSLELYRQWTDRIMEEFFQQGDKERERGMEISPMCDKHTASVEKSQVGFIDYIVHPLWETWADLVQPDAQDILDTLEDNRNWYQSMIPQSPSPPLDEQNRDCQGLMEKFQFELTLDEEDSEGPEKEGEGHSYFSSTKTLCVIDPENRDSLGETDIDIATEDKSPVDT

For `O=C(O)/C=C(/C(=O)O)[C@]12CCN3CC4=CCO[C@@H]5CC(=O)N[C@@H]1[C@H]5[C@H]4C[C@H]32`, the Potency was over 11.4 µM in [1], over 46 µM in [6] and over 9.22 µM in [7]. Besides, the values for the activity change, negative = inhibition in [2], in [3] and in assay [4] were 9.14%, -15% [at 2.29 µM] and -1.3%, respectively. In assay [5], the activity, negative = inhibition was -7.59%. In addition, the Potency entry in assay [8] and in assay [9] was “inactive” each time.
Consider `CC1(C)O[C@H]2[C@@H](O1)[C@@H](On1nnc3ccc(Cl)cc31)O[C@@H]2[C@@H]1COC(C)(C)O1`, for which the figures for the Potency in [1], in [6] and in assay [7] were over 11.4 µM, over 46 µM and over 9.22 µM, respectively. Further, the activity change, negative = inhibition is -0.0878% in assay [2], -10.9% [at 2.29 µM] in [3] and 3.42% in assay [4]. Besides, the activity, negative = inhibition in assay [5] was 2.63%. Besides, the Potency entry in assay [8] and in [9] was “inactive” each time.
As for `O=C(O)[C@H](CCc1ccccn1)c1ccccc1`, the figures for the Potency in assay [1], in [6] and in [7] were over 11.4 µM, over 46 µM and over 9.22 µM, respectively. The activity change, negative = inhibition is -0.682% in [2] and -1.01% in [4]. Besides, the Potency entry in assay [3], in assay [8] and in assay [9] was “inactive” in each case. In addition, the activity, negative = inhibition in [5] is 0.534%.
For `O=C(O)[C@@H](Cc1c[nH]c2ccccc12)C(=O)NO`, the Potency in assay [1] was over 11.4 µM; in assay [6] it was over 46 µM; in assay [7], over 9.22 µM. For the same molecule, the activity change, negative = inhibition in [2] is -4.03%; in assay [4] it was 4.43%. Besides, the Potency entry in assay [3], in assay [8] and in assay [9] was “inactive” throughout. Moreover, the activity, negative = inhibition in assay [5] is 4.19%.
As to `CN(C)CC(CN(C)C)c1ccccn1`, the Potency is over 11.4 µM in assay [1], over 46 µM in assay [6] and over 9.22 µM in [7]. The figures for the activity change, negative = inhibition in [2] and in [4] were 3.76% and 10.8%, respectively. Besides, the Potency result in assay [3], in assay [8] and in assay [9] was “inactive” each time. The activity, negative = inhibition in assay [5] was 1.27%.
Regarding `CN1CCCC[C@@H]1CCN1CCCCC1`, the Potency in [1] was over 11.4 µM; in assay [3] it was 0.01 µM (active); in assay [6], over 46 µM; in [7] it was over 9.22 µM. Moreover, the values for the activity change, negative = inhibition in assay [2] and in [4] were 4.46% and -9.35%, respectively. Moreover, the activity, negative = inhibition in assay [5] is 3.65%. The Potency entry in assay [8] and in [9] was “inactive” throughout.
Take `CN(C)CCCNc1ncnc2nc[nH]c12`: the values for the Potency in assay [1], in assay [6] and in assay [7] were over 11.4 µM, over 46 µM and over 9.22 µM, respectively. In addition, the activity change, negative = inhibition is -0.851% in assay [2] and -10.5% in [4]. Further, the Potency result in assay [3], in assay [8] and in assay [9] was “inactive” in each case. In assay [5], the activity, negative = inhibition was 3.41%.
For `C/C(=N/NS(=O)(=O)c1ccc(C)cc1)P(=O)(O)O`, the figures for the Potency in assay [1], in [6] and in assay [7] were over 11.4 µM, over 46 µM and over 9.22 µM, respectively. Moreover, the activity change, negative = inhibition in assay [2] was 1.2%; in assay [4], 7.41%. The Potency entry in assay [3], in [8] and in assay [9] was “inactive” each time. Further, the activity, negative = inhibition in [5] was 6.08%.
As for `O=c1[nH]cc(CS(=O)(=O)Cc2c[nH]c(=O)[nH]c2=O)c(=O)[nH]1`, the Potency in assay [1] is over 11.4 µM; in [6], over 46 µM; in assay [7], over 9.22 µM. Also, the activity change, negative = inhibition is -0.933% in assay [2] and 1.47% in assay [4]. The Potency result in [3], in [8] and in assay [9] was “inactive” in each case. The activity, negative = inhibition in assay [5] is 0.704%.
Regarding `CC(=NCC(=O)O)c1ccccc1`, the Potency is over 11.4 µM in assay [1], 3.98 µM (active) in assay [3], over 46 µM in assay [6] and over 9.22 µM in assay [7]. Moreover, the activity change, negative = inhibition in assay [2] was 0.333%; in assay [4], 13.9%. Further, in [5], the activity, negative = inhibition is 1.76%. Moreover, the Potency result in assay [8] and in assay [9] was “inactive” in each case.
For the molecule `Cc1ccc(S(=O)(=O)NC(=O)OC23COCN2COC3)cc1`, the Potency in assay [1] was over 11.4 µM; in [6], over 46 µM; in assay [7], over 9.22 µM. Moreover, the activity change, negative = inhibition in assay [2] is 8.05%; in assay [4], 27.6%. Further, the Potency result in assay [3], in [8] and in assay [9] was “inactive” each time. Further, the activity, negative = inhibition in assay [5] is 15.3%.
`CC1=C[N+](=O)c2ccccc2[N+]1=O`: the Potency is over 11.4 µM in [1], 6.31 µM (active) in assay [3], over 46 µM in assay [6] and over 9.22 µM in [7]. The activity change, negative = inhibition was 5.1% in assay [2] and 13.8% in [4]. Moreover, the activity, negative = inhibition in assay [5] was 0.919%. For the same molecule, the Potency result in assay [8] and in [9] was “inactive” throughout.
Turning to `O=C1C2C3C=CC(C2C(=O)N1CN1CCOCC1)C1C2C(=O)N(CN4CCOCC4)C(=O)C2C31` (centres undefined), the Potency in [1] was over 11.4 µM; in assay [6], over 46 µM; in [7], over 9.22 µM. For the same molecule, the values for the activity change, negative = inhibition in assay [2] and in [4] were 1.83% and 6.33%, respectively. The Potency entry in assay [3], in assay [8] and in assay [9] was “inactive” throughout. The activity, negative = inhibition in assay [5] was 11.2%.
For the molecule `O=C(O)c1ccc(Cc2ccccc2C(=O)O)cc1`, the Potency in assay [1] was over 11.4 µM; in [6] it was over 46 µM; in [7] it was over 9.22 µM. Also, the activity change, negative = inhibition in assay [2] was -5.89%; in [4], 5.4%. Besides, the Potency entry in assay [3], in assay [8] and in [9] was “inactive” in each case. The activity, negative = inhibition in assay [5] was -2.65%.
Take `c1ccc2cc(-c3cc(-c4cc(-c5ccc6ccccc6c5)on4)no3)ccc2c1`: the Potency in [1] was over 11.4 µM; in [3], 1.58 µM (active); in [6], over 46 µM; in [7], over 9.22 µM. Moreover, the activity change, negative = inhibition in [2] was 2.52%; in assay [4], 1.2%. In [5], the activity, negative = inhibition is 1.33%. Also, the Potency entry in assay [8] and in [9] was “inactive” each time.
As for `N[C@@](CC(=O)O)(Cc1ccccc1)C(=O)O`, the Potency was over 11.4 µM in [1], over 46 µM in assay [6] and over 9.22 µM in [7]. The activity change, negative = inhibition in [2] was -6.1%; in assay [3], -13.4% [at 2.29 µM]; in assay [4] it was 0.819%. In assay [5], the activity, negative = inhibition is 6.06%. Besides, the Potency entry in assay [8] and in [9] was “inactive” in each case.
